Results published in PubChem BioAssay (Tox21).
Inconclusive results are not listed. Activity calls are given as the source filed them. Unless noted, the call rests on the fitted dose curve.

Tests used:
[1] = Nuclear factor erythroid 2-related factor 2/antioxidant responsive element (Nrf2/ARE) small molecule agonists: qHTS cell viability counter screen in human keratinocytes (AID 1919968; active means well fitted curve in the direction sought with a large enough effect in the repeat runs; an effect the other way counts as inactive or inconclusive; further: nearly all actives have a fitted effect of over 55% in size)
Summary of the method: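 Seed 1,500 KeratinoSens cells per well, then incubate 5 h at 37 C/5% CO2. Add compounds in DMSO and incubate 23 h. Add CellTiter-Fluor, wait 1 h and read fluorescence.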

[2] = Nuclear factor erythroid 2-related factor 2/antioxidant responsive element (Nrf2/ARE) small molecule agonists: luciferase reporter gene qHTS assay in human keratinocytes (AID 1919969); further: nearly all actives have a fitted effect of over 35% in size
[3] = target: Gonadotropin-releasing hormone receptor (Homo sapiens) (UniProt P30968); assay: Human gonadotropin-releasing hormone receptor (GnRHR) small molecule agonists, calcium flux assay in GnRHR-HEK293 cells (AID 1920063); further: nearly all actives have a fitted effect of over 35% in size
Summary of the method: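 Cells: HEK293 stably expressing human GnRHR. Steps: overnight (18 h) culture, 1 h calcium dye loading at 37 C, compound addition, kinetic fluorescence read at 480/540 nm. Each compound tested at 15 concentrations in triplicate.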

[4] = target: KiSS-1 receptor (Homo sapiens) (UniProt Q969F8); assay: Human kisspeptin (KISS1R) small molecule agonists, calcium flux assay in KISS1R-HEK293 cells (AID 1920064; active means well fitted curve in the direction sought with a large enough effect in the repeat runs; an effect the other way counts as inactive or inconclusive)
Summary of the method: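 Cells plated and incubated 18 h; dye added, 1 h at 37 C; compounds in DMSO pinned in; signal read at 480/540 nm every second for 3 min. Each compound tested at 15 concentrations in triplicate.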

[5] = G protein-coupled receptor (GPCR) small molecule agonists, calcium flux assay: HEK293 wild type cell line counter screen (AID 1920065)
Summary of the method: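 Counter-screen of the Tox21 10K library for non-specific calcium release: dye-loaded cells received compounds in DMSO and were monitored by kinetic fluorescence (480/540 nm, 3 min). Fifteen concentrations, run in triplicate.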

[6] = p53 small molecule agonists, cell-based qHTS assay with human liver microsomes (AID 1963577)
Summary of the method: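 p53RE-bla reporter cells were pre-incubated 5 h at 37 C, then treated with compounds plus human liver microsomes (0.5 mg/mL final) and NADPH (0.5 mg/mL final) for 16 h at 37 C. Beta-lactamase activity was read by LiveBLAzer fluorescence after 2 h at room temperature.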

[7] = p53 small molecule agonists, cell-based qHTS assay with rat liver microsomes (AID 1963578)
Summary of the method: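 p53RE-bla cells were exposed to compounds together with rat liver microsomes (0.5 mg/mL final) and NADPH (0.5 mg/mL final) for 16 h at 37 C, then read by LiveBLAzer beta-lactamase fluorescence after 2 h at room temperature.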

[8] = p53 small molecule agonists, cell-based qHTS assay with human liver microsomes: qHTS cell viability counter screen (AID 1963579); further: nearly all actives have a fitted effect of over 45% in size
Summary of the method: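 p53RE-bla cells (4,000/well) were pre-incubated 5 h at 37 C, then given compounds in DMSO plus human liver microsomes (0.5 mg/mL final) and NADPH (0.5 mg/mL final) for 16 h at 37 C. Viability was read by CellTiter-Glo luminescence.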

[9] = p53 small molecule agonists, cell-based qHTS assay with rat liver microsomes: qHTS cell viability counter screen (AID 1963580); further: nearly all actives have a fitted effect of over 45% in size
Summary of the method: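 HCT-116 p53RE-bla, 4,000 cells/well, 5 h pre-incubation; cpd + rat liver microsomes 0.5 mg/mL + NADPH 0.5 mg/mL (final); 16 h, 37 C; CellTiter-Glo, 30 min RT; luminescence.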

[10] = p53 small molecule agonists, cell-based qHTS assay: qHTS cell viability counter screen (AID 1963581); further: nearly all actives have a fitted effect of over 45% in size
Summary of the method: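 Cells: HCT-116 with p53 response element-driven beta-lactamase. Treatment: 16 h, 37 C, compounds in DMSO. Read: CellTiter-Glo luminescence after 30 min RT.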

[11] = p53 small molecule agonists, cell-based qHTS assay (AID 1963582; active means well fitted activation curve with a large enough effect in the signal ratio in the repeat runs, not every such curve was filed as active; the % refers to the signal ratio)
Summary of the method: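 Quantitative HTS in p53RE-bla cells: after a 5 h settling period, compounds delivered in DMSO were left on cells for 16 h at 37 C, and reporter induction was measured as fluorescence following 2 h substrate loading.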

[12] = target: 5-hydroxytryptamine receptor 2A (Homo sapiens) (UniProt P28223); assay: 5-hydroxytryptamine receptor 2A (HTR2A) small molecule antagonists, cell-based qHTS assay (AID 1963586); further: nearly all actives have a fitted effect of over 45% in size
Summary of the method: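 Antagonist-mode intracellular calcium assay: DOI (4 nM) added after 5 min compound pre-incubation at room temperature to dye-loaded HTR2A-CHO cells. Fluorescence followed for 3 min, sampled every second.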

[13] = target: 5-hydroxytryptamine receptor 2A (Homo sapiens) (UniProt P28223); assay: 5-hydroxytryptamine receptor 2A (HTR2A) small molecule agonists, cell-based qHTS assay (AID 1963587); further: nearly all actives have a fitted effect of over 30% in size
Summary of the method: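 Kinetic calcium-flux fluorescence (2 min, 1 sec intervals) after compound addition in agonist mode. HTR2A-CHO cells were cultured 18 h, then dye-loaded 1 h at 37 C.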

[14] = target: Muscarinic acetylcholine receptor M1 (Homo sapiens) (UniProt P11229); assay: Cholinergic receptor muscarinic 1 (CHRM1) small molecule antagonists, cell-based qHTS assay (AID 1963588); further: nearly all actives have a fitted effect of over 40% in size
Summary of the method: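 CHRM1-CHO calcium-flux assay, antagonist mode. Cells were seeded 18 h, dye-loaded 1 h at 37 C and given compound for 5 min at RT, then acetylcholine was added at 50nM. FDSS fluorescence was read 3 min; 15 concentrations, three runs.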

[15] = target: Muscarinic acetylcholine receptor M1 (Homo sapiens) (UniProt P11229); assay: Cholinergic receptor muscarinic 1 (CHRM1) small molecule agonists, cell-based qHTS assay (AID 1963589); further: nearly all actives have a fitted effect of over 35% in size
Summary of the method: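 Agonist-mode qHTS in CHO cells stably carrying human muscarinic M1. Intracellular calcium is tracked by fluorescence every second after compound transfer; each compound runs at 15 concentrations in three independent runs.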

[16] = cAMP Responsive Elements (CRE) small molecule agonists, cell-based qHTS assay (AID 1963590)
Summary of the method: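 Agonist mode qHTS in CRE-bla HEK 293T cells: compounds dosed from DMSO for 3 h at 37 C/5% CO2, followed by LiveBLAzer B/G FRET substrate for 2 h at room temperature.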

[17] = cAMP Responsive Elements (CRE) small molecule antagonists, cell-based qHTS assay (AID 1963591; active means well fitted inhibition curve with a large enough effect in the signal ratio in the repeat runs, not every such curve was filed as active; the % refers to the signal ratio)
Summary of the method: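 Antagonist mode: test compounds are co-incubated with the adenylyl cyclase activator NKH477 (0.25 uM final) on CRE-bla HEK293T cells for 3 h at 37 °C, followed by LiveBLAzer substrate loading.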

[18] = target: Beta-2 adrenergic receptor (Homo sapiens) (UniProt P07550); assay: Adrenergic beta2 receptor (ADRB2) small molecule antagonists, cell-based qHTS assay (AID 1963592); further: series mostly up to about 92 µM; nearly all actives have a fitted effect of over 50% in size
Summary of the method: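 Cells (CHO, stable ADRB2 overexpression) incubated 18-20hr at 37C; compounds added from DMSO; agonist mix (1nM isoproterenol, 100uM IBMX, 25uM Ro-20-1724) added; 0.5hr RT; d2-cAMP and anti-cAMP-cryptate added; 1hr RT; 665/615 nm read.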

[19] = target: D(2) dopamine receptor (Homo sapiens) (UniProt P14416); assay: Dopamine D2 receptor (DRD2) small molecule agonists, cell-based qHTS assay (AID 1963594); further: nearly all actives have a fitted effect of over 35% in size
Summary of the method: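 cAMP accumulation in DRD2-HEK293 cells measured by HTRF after 1 h detection; compounds added 10 min before NKH477 (200nM […]) forskolin-analogue stimulation, 30 min at room temperature, with Ro20-1724 present at 0.1 mM final.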

[20] = target: D(2) dopamine receptor (Homo sapiens) (UniProt P14416); assay: Dopamine D2 receptor (DRD2) small molecule antagonists, cell-based qHTS assay (AID 1963595; active means well fitted inhibition curve with a large enough effect in the signal ratio in the repeat runs, with a control signal flat; the % refers to the signal ratio)
Summary of the method: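 DRD2-HEK293; 0.1 mM Ro20-1724; cpd 10 min RT; NKH477 200 nM + quinpirole 12 nM, 30 min RT; HTRF cAMP (cAMP-d2/anti-cAMP cryptate), 665/620 nm ratio after 1 h.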

Measured: Potency

Chain of Gonadotropin-releasing hormone receptor (Homo sapiens) (P30968 whole entry, looked up): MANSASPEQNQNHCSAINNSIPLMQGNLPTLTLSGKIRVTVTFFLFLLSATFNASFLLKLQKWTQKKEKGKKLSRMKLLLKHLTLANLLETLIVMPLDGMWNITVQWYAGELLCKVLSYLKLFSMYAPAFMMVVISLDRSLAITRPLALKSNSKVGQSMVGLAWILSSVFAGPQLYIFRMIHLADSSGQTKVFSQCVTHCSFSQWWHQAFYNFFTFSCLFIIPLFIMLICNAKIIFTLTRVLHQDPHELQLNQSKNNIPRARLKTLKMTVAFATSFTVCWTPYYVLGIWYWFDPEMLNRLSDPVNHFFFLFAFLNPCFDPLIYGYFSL
Chain of D(2) dopamine receptor (Homo sapiens) (P14416 whole entry, looked up): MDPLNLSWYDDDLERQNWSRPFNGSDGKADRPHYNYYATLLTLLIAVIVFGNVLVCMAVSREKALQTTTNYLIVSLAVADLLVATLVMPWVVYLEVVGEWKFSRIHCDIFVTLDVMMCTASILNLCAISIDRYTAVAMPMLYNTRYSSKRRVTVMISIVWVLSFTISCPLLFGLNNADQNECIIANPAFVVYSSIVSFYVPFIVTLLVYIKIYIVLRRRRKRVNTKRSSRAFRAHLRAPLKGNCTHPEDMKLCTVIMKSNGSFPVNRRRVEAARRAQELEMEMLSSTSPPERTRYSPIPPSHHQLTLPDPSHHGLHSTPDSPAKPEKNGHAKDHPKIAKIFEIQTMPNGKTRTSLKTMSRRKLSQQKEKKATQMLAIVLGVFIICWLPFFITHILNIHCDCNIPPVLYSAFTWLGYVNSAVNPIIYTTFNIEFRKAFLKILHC
Chain of Muscarinic acetylcholine receptor M1 (Homo sapiens) (P11229 whole entry, looked up): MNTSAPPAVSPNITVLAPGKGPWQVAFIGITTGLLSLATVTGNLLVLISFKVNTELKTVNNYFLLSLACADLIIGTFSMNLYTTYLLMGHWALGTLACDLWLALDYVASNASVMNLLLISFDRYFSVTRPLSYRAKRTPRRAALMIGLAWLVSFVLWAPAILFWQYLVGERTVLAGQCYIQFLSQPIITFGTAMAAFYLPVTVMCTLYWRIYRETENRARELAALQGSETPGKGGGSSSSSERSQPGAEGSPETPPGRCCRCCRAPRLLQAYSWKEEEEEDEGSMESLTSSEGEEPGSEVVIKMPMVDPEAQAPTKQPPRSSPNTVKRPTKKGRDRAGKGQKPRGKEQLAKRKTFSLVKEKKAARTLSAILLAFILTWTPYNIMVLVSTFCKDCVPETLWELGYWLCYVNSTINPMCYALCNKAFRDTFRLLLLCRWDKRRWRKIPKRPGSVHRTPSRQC
Chain of 5-hydroxytryptamine receptor 2A (Homo sapiens) (P28223 whole entry, looked up): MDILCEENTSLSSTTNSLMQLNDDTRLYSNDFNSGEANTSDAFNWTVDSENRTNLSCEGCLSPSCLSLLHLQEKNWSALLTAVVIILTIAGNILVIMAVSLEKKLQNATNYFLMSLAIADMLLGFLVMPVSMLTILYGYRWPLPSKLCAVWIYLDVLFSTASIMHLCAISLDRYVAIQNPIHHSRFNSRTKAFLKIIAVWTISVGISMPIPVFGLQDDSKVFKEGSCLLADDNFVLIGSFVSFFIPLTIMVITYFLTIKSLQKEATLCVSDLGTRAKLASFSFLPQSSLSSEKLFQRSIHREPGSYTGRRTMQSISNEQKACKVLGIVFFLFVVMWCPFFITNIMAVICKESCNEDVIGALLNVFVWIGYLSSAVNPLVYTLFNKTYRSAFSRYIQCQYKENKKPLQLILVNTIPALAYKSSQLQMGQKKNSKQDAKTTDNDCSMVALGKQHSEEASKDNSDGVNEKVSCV
Chain of KiSS-1 receptor (Homo sapiens) (Q969F8 whole entry, looked up): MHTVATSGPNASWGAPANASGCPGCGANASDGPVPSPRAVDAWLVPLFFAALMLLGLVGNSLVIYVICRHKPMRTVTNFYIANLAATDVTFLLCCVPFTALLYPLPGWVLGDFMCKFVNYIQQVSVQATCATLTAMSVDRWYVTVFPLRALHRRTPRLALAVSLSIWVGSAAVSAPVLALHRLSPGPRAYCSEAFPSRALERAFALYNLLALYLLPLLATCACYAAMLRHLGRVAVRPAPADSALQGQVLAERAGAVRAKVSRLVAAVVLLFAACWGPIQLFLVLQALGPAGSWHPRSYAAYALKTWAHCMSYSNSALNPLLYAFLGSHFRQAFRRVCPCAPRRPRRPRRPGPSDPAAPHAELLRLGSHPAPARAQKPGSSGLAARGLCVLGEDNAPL
Chain of Beta-2 adrenergic receptor (Homo sapiens) (P07550 whole entry, looked up): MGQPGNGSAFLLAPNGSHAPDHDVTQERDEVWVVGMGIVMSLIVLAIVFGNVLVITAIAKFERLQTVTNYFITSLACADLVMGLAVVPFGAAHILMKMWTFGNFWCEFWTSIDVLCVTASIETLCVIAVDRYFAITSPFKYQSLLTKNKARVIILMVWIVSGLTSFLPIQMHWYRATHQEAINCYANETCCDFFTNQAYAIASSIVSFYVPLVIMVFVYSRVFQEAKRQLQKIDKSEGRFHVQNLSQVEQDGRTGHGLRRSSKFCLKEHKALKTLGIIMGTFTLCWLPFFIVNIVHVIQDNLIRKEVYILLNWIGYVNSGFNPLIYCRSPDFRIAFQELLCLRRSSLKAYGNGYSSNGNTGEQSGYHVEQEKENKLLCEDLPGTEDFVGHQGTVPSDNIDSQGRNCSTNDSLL

CC[N+](CC)(CC)Cc1ccccc1
inactive: all assays above

Clc1cc(Cl)nc(Cl)n1
not listed: [19] | [20]
inactive: all other assays above

CCC(O)C(C)(C)C (configuration not stated)
inactive: all assays above

COC(C)OC
inactive: all assays above

CCCCC/C=C\CCC=O
inactive: all assays above

Cn1nnc2c(C(N)=O)ncn2c1=O
inactive: all assays above

C[C@H](CCC(=O)NCC(=O)O)[C@H]1CC[C@H]2[C@@H]3[C@H](O)C[C@@H]4C[C@H](O)CC[C@]4(C)[C@H]3C[C@H](O)[C@]12C
not listed: [20]
inactive: all other assays above
